PubChem BioAssay (Tox21)
Inconclusive results are not listed. A call without a number means that no potency is given here. Values without a mark were called inactive. Active and inactive are the calls of the source. Unless noted, the call rests on the fitted dose curve; in most records, active means well fitted curve in the direction sought with a large enough effect in the repeat runs; inconclusive means weak or mixed curves; inactive means no such curve, though single readings can be large; an effect the other way counts as inactive or inconclusive.

Columns and labels:
[1] = qHTS assay to identify small molecule antagonists of the vitamin D receptor (VDR) signaling pathway - cell viability counter screen (AID 743225); further: nearly all actives have a fitted effect of over 50% in size
Method in brief: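 In this counter screen, VDR-bla HEK 293T cells receive test compound plus 3 nM final calcitriol for 16 h at 37C. Room-temperature steps of 2 h with the beta-lactamase substrate, then 30 min with CellTiter-Glo, precede the luminescence read.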

[2] = qHTS assay to identify small molecule agonists of the NFkB signaling pathway - cell viability counter screen (AID 1159515; calls by dose curve; further: series mostly up to about 61 µM; nearly all actives have a fitted effect of over 55% in size)
Method in brief: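 NFkB-bla ME-180 cells, 2,000/well, were plated overnight at 37 C, 5% CO2, then exposed to compounds in DMSO for 5 hr. After the bla FRET read, CellTiter-Glo was added to the same wells; luminescence was read after 30 min at room temperature.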

[3] = qHTS assay to identify small molecule agonists of the endoplasmic reticulum stress response signaling pathway (AID 1159516; active means well fitted activation curve with a large enough effect in the signal ratio in the repeat runs, not every such curve was filed as active; the % refers to the signal ratio)
Method in brief: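 CellSensor ESRE-bla HeLa cells, carrying a beta-lactamase reporter driven by the ER stress response element, were plated overnight and exposed to compounds for 5 hr at 37 C. Reporter activity was read as FRET substrate fluorescence after 2 hr at room temperature.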

[4] = qHTS assay to identify small molecule agonists of the endoplasmic reticulum stress response signaling pathway - cell viability counter screen (AID 1159517; calls by dose curve; further: series mostly up to about 61 µM; nearly all actives have a fitted effect of over 50% in size)
Method in brief: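 Luminescence readout: CellTiter-Glo, 30 min RT, same wells as the ESRE-bla reporter read. HeLa ESRE-bla, 1,500 cells/well, o/n 37 C; cpd 5 hr 37 C/5% CO2.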

[5] = qHTS assay to identify small molecule antagonists of the retinoid-related orphan receptor gamma (ROR-gamma) signaling pathway - cell viability counter screen (AID 1159520); further: nearly all actives have a fitted effect of over 50% in size
Method in brief: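 Tet-on ROR gamma CHO cells (1,000/well) were plated 4 hr, given compounds in DMSO for 2 hr at 37 C, then induced with 1 uM final doxycycline for 16 hr. Viability was read as ATP by CellTiter-Glo luminescence after 30 min.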

[6] = qHTS assay to identify small molecule agonists of the AP-1 signaling pathway - cell viability counter screen (AID 1159525; calls by dose curve; further: nearly all actives have a fitted effect of over 55% in size)
Method in brief: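 ME-180 AP-1-bla, 2500 cells/well, Opti-MEM + 0.5% dialyzed FBS; overnight 37 °C; cpd 15-pt titration, 5 h 37 °C; CellTiter-Glo 30 min RT; luminescence read; normalised to TOAB and DMSO controls.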

[7] = qHTS assay to identify small molecule agonists of the AP-1 signaling pathway (AID 1159526; calls by dose curve)
[8] = target: Retinoic acid receptor RXR-alpha (Homo sapiens) (UniProt P19793); test: qHTS assay to identify small molecule agonists of the RXR signaling pathway (AID 1159527; calls by dose curve; further: nearly all actives have a fitted effect of over 35% in size)
Sequence of Retinoic acid receptor RXR-alpha (Homo sapiens) (P19793 whole entry, looked up): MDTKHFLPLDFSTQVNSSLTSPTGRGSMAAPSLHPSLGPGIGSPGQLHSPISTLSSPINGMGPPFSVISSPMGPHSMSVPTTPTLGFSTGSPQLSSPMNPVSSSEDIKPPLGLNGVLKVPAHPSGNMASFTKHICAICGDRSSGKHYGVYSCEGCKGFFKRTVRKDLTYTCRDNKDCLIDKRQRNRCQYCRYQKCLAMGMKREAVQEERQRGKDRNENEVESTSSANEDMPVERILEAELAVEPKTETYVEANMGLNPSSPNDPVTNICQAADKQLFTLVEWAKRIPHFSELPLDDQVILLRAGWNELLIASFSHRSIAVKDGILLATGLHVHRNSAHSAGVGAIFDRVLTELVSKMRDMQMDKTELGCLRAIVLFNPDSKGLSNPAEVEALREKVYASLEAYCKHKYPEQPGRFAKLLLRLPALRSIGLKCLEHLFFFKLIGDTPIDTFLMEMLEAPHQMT
Method in brief: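 Fluorescence ratio readout (460 vs 530 nm) from GeneBLAzer RXR-alpha HEK 293T cells after 16 hr compound treatment; cells seeded 5 hr beforehand in low-serum, charcoal-stripped medium.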

[9] = qHTS assay to identify small molecule agonists of the RXR signaling pathway - cell viability counter screen (AID 1159529);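 further: HEK 293T cells carrying an RXR-alpha UAS beta-lactamase reporter; series mostly up to about 77 µM; nearly all actives have a fitted effect of over 50% in size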
Method in brief: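 Viability read-out for the RXR-alpha agonist qHTS: luminescent CellTiter-Glo signal after 30 min at RT. HEK 293T bla reporter cells, 2% charcoal-stripped FBS, 16 hr compound incubation; tetraoctyl ammonium bromide as cytotoxic control.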

[10] = qHTS assay to identify small molecule antagonists of the retinoic acid receptor (RAR) signaling pathway (AID 1159552; further: nearly all actives have a fitted effect of over 50% in size)
Method in brief: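 Using a RARE-driven luciferase construct in C3RL4 cells, retinol at 1 uM final provided the agonist stimulus while compounds were co-applied. After 6 hours at 37 C, luminescence was recorded to flag inhibitors of retinol signaling.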

[11] = qHTS assay to identify small molecule agonists of the retinoic acid receptor (RAR) signaling pathway (AID 1159553); further: potency means the concentration at half of the fitted maximal effect
Method in brief: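 C3RL4 cells carrying a RARE luciferase reporter were plated overnight at 37 C, then exposed to compounds in DMSO for 6 hr at 37 C and 5% CO2. Luminescence was read 30 min after luciferase reagent addition at room temperature.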

[12] = qHTS assay to identify small molecule antagonists of the estrogen related receptor (ERR) signaling pathway from Tox21 library - cell viability counter screen (AID 1224834); further: nearly all actives have a fitted effect of over 30% in size
Method in brief: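 ERR reporter cells were plated 6 h before compound addition, then exposed to test compounds in DMSO for 17.5 h at 37 C. Viability was read as CellTiter-Fluor fluorescence after a 30-minute incubation at 37 C.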

[13] = target: Luciferin 4-monooxygenase (Photinus pyralis) (UniProt P08659); test: qHTS assay to identify small molecule inhibitors of firefly luciferase (AID 1224835); further: nearly all actives have a fitted effect of over 25% in size; further: potency means the concentration at half of the fitted maximal effect
Sequence of Luciferin 4-monooxygenase (Photinus pyralis) (P08659 whole entry, looked up): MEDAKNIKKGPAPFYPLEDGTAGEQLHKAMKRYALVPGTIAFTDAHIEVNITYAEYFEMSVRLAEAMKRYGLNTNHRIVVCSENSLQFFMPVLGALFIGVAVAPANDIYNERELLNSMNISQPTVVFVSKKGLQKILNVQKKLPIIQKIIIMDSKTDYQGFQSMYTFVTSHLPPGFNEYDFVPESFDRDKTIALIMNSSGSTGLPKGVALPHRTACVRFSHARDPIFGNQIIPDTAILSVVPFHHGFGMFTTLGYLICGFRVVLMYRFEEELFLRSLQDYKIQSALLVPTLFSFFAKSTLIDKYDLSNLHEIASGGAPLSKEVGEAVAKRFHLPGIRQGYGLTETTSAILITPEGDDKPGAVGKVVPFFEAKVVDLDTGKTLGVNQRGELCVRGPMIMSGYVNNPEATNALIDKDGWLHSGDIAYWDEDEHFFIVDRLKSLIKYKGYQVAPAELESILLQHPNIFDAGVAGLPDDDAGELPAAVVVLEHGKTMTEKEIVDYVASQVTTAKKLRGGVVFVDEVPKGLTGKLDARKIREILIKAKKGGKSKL
Method in brief: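 Quantitative HTS format; KM concentrations of both substrates. Purified P. pyralis FLuc activity quantified from luminescence images.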

[14] = qHTS assay to identify small molecule agonists of the constitutive androstane receptor (CAR) signaling pathway - cell viability counter screen (AID 1224836); further: series mostly up to about 92 µM; nearly all actives have a fitted effect of over 45% in size
Method in brief: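 Multiplexed viability check: HepG2-CYP2B6-hCAR cells, 15-point compound dosing, 0.75 uM PK11195 final, 23 h at 37 C, CellTiter-Fluor fluorescence.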

[15] = qHTS assay to identify small molecule antagonists of the constitutive androstane receptor (CAR) signaling pathway - cell viability counter screen (AID 1224837); further: series mostly up to about 92 µM; nearly all actives have a fitted effect of over 45% in size
Method in brief: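 HepG2 cells stably expressing hCAR and a CYP2B6-2.2kb reporter were plated and pre-incubated 4 hr at 37 C/5% CO2, then given compounds at 15 concentrations plus 50 nM CITCO (final). After 23 hr, viability was read by CellTiter-Fluor fluorescence.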

[16] = target: Nuclear receptor subfamily 1 group I member 3 (Homo sapiens) (UniProt Q14994); test: qHTS assay to identify small molecule agonists of the constitutive androstane receptor (CAR) signaling pathway (AID 1224839);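 further: HepG2 cells stably carrying human CAR and a CYP2B6 luciferase reporter; series mostly up to about 92 µM; nearly all actives have a fitted effect of over 15% in size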
Sequence of Nuclear receptor subfamily 1 group I member 3 (Homo sapiens) (Q14994 whole entry, looked up): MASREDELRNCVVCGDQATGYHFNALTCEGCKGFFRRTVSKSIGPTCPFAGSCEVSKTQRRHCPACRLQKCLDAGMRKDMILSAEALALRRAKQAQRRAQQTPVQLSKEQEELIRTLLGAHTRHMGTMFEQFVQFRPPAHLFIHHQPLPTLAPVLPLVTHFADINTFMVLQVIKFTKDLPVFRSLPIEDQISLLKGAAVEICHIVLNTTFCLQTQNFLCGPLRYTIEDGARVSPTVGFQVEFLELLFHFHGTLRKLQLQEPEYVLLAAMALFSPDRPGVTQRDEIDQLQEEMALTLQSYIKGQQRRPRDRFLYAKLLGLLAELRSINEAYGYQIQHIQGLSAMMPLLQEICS
Method in brief: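 Using human hepatoma HepG2 cells engineered with hCAR and a CYP2B6-2.2kb reporter, 15-concentration compound series were incubated 24 h alongside PK11195 at 0.75 uM final, with luminescence quantified afterwards.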

[17] = qHTS assay to identify small molecule antagonists of the estrogen related receptor signaling pathway with the pleiotropic PPARgamma coactivator (PGC) from Tox21 10K library - cell viability counter screen (AID 1224840; active means well fitted cell-killing curve with a large enough effect in the repeat runs, not every such curve was filed as active; further: nearly all actives have a fitted effect of over 40% in size)
Method in brief: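 PGC/ERR cells were seeded at 2,000 cells/well and left 6 hours at 37 C/5% CO2 before pin-tool addition of compounds in DMSO. After 17.5 hours at 37 C, CellTiter-Fluor was added and fluorescence read 30 minutes later.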

[18] = qHTS assay to identify small molecule antagonists of the retinoid acid receptor (RAR) signaling pathway - cell viability counter screen (AID 1159551); further: nearly all actives have a fitted effect of over 35% in size
Method in brief: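 C3RL4 cells were seeded overnight at 37 C, then treated with compounds plus 1 uM (final) retinol for 6 h at 37 C. Viability was read as ATP by CellTiter-Glo luminescence after 30 min at room temperature.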

[19] = target: Nuclear receptor subfamily 1 group I member 3 (Homo sapiens) (UniProt Q14994); test: qHTS assay to identify small molecule antagonists of the constitutive androstane receptor (CAR) signaling pathway (AID 1224838); further: nearly all actives have a fitted effect of over 40% in size
Method in brief: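 HepG2 cells stably co-transfected with hCAR and a CYP2B6-2.2kb luciferase reporter were seeded 4 h before compound addition at 15 concentrations. Cells were stimulated with 50 nM CITCO (final) for 24 h at 37 C; luciferase luminescence was then read.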

Row | SMILES | outcome [1] | outcome [2] | Potency [3] | outcome [4] | outcome [5] | outcome [6] | Potency [7] | Potency [8] | Potency [9] | outcome [10] | Potency [11] | outcome [12] | Potency [13] | outcome [14] | outcome [15] | Potency [16] | outcome [17] | outcome [18] | outcome [19]
1 | CC(=O)Nc1ccc(OCCOCCOc2ccc(NC(C)=O)cc2)cc1 | inactive | inactive | inactive | inactive | inactive | inactive | inactive | inactive | inactive | inactive | inactive | inactive | inactive | inactive | inactive | inactive | inactive |  | 
2 | O=CN1CCCCC1 | inactive | inactive | inactive | inactive | inactive | inactive | inactive | inactive | inactive | inactive | inactive | inactive | inactive | inactive | inactive | inactive | inactive | inactive | inactive
3 | NCC1CCC(C(=O)Oc2ccc(CCC(=O)O)cc2)CC1 (stereo unspecified) | inactive | inactive | inactive | inactive | inactive | inactive | inactive | inactive | inactive | inactive | inactive | inactive | inactive | inactive | inactive |  | inactive | inactive | 
4 | C=CCN(CC=C)CC=C | inactive | inactive | inactive | inactive | inactive | inactive | inactive | inactive | inactive | inactive | inactive | inactive | inactive | inactive | inactive |  | inactive | inactive | inactive
5 | CCCCN(CCCC)CCCCCCN(CCCC)CCCC | inactive | inactive | inactive | inactive | inactive | inactive | inactive | inactive | inactive | inactive | inactive | inactive | inactive | inactive | inactive |  | inactive | inactive | 
6 | CCCC(C)C(O)CC (stereo unspecified) | inactive | inactive | inactive | inactive | inactive | inactive | inactive | inactive | inactive | inactive | inactive | inactive | inactive | inactive | inactive |  | inactive | inactive | 
7 | CC(=O)c1c(C)cc(C(C)(C)C)cc1C | inactive | inactive | inactive | inactive | inactive | inactive | inactive | inactive | inactive | inactive | inactive | inactive | inactive | inactive | inactive | inactive | inactive |  | 
8 | O=S(=O)(O)c1cc(I)c(O)c2ncccc12 | inactive | inactive | inactive | inactive | inactive | inactive | inactive | inactive | inactive | inactive | inactive | inactive | inactive | inactive | inactive |  | inactive |  | 
9 | CCCCCCC(=O)c1ccccc1 | inactive | inactive | inactive | inactive | inactive | inactive | inactive | inactive | inactive | inactive | 54.5 µM (active) | inactive | 7.1 µM (active) | inactive | inactive |  | inactive | inactive | inactive
10 | CNC(=O)c1c(I)c(NC(C)=O)c(I)c(C(=O)O)c1I |  | inactive | inactive | inactive | inactive | inactive | inactive | inactive | inactive | inactive | inactive | inactive | inactive | inactive | inactive |  | inactive | inactive | 
11 | N#Cc1ccccc1C#N | inactive | inactive | inactive | inactive | inactive | inactive | inactive | inactive | inactive | inactive | inactive | inactive | inactive | inactive | inactive |  | inactive | inactive | 
12 | CCCc1ccc(O)c(OC)c1 |  | inactive | inactive | inactive | inactive | inactive | inactive | inactive | inactive | inactive | inactive | inactive | inactive | inactive | inactive | inactive | inactive | inactive | 
13 | CCOCCOCCOC(C)=O | inactive | inactive | inactive | inactive | inactive | inactive | inactive | inactive | inactive | inactive | inactive | inactive | inactive | inactive | inactive | inactive | inactive | inactive | inactive
14 | CCC(=O)OCCOc1ccccc1 |  | inactive | inactive | inactive | inactive | inactive | inactive | inactive | inactive | inactive | inactive | inactive | inactive | inactive | inactive |  | inactive |  | 
15 | O=C(O)/C=C(\CC(=O)O)C(=O)O | inactive | inactive | inactive | inactive | inactive | inactive | inactive | inactive | inactive | inactive | inactive | inactive | inactive | inactive | inactive | inactive | inactive | inactive | inactive
16 | Cc1ccc2cccnc2c1 |  | inactive | inactive | inactive | inactive | inactive | inactive | inactive | inactive | inactive | inactive | inactive | inactive | inactive | inactive | inactive | inactive |  | inactive
